Of roughly 8,800 targets only a part is listed; those with a hit were picked by preference. About 0.5% of all pairs of compound and target were hits. A number with no mark means an inactive call.
Legend:
Assay in all cases: log2 fold change, soluble protein after heating vs DMSO (PISA); higher = thermal stabilisation; K562 lysate, 10 uM; active = over 0.2 and 3.5 SD of the protein, either way, in both replicates (recomputed)
lapatinib = compound: CS(=O)(=O)CCNCc1ccc(-c2ccc3ncnc(Nc4ccc(OCc5cccc(F)c5)c(Cl)c4)c3c2)o1 [lapatinib]
In short: (§1)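 Following dounce homogenisation of K562 pellets in PBS pH 7.4 with 1 mM MgCl2, crude extract at 1 mg/mL protein was incubated for 30 min with 10 μM compound. Aliquots were then heated for 3 min over 48°C-58°C and pooled, NP-40 was added to 0.5% at 4°C, and soluble protein was recovered as the supernatant at 21,000xg for 90 min. Channel-sum-equalised TMTpro 16plex LC-MS/MS quantified this protein. Each value, from duplicates, is a log-two fold change in thermal stability relative to solvent controls.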

pictilisib = compound: CS(=O)(=O)N1CCN(Cc2cc3nc(-c4cccc5[nH]ncc45)nc(N4CCOCC4)c3s2)CC1 [pictilisib]
In short: as §1

crizotinib = compound: C[C@@H](Oc1cc(-c2cnn(C3CCNCC3)c2)cnc1N)c1c(Cl)ccc(F)c1Cl [crizotinib]
In short: as §1

[1] = compound: C[C@H](C1=CC=C(C=C1)C(=O)NC2=C3C=CNC3=NC=C2)N
In short: as §1

duvelisib = compound: C[C@H](Nc1ncnc2nc[nH]c12)c1cc2cccc(Cl)c2c(=O)n1-c1ccccc1 [duvelisib]
In short: as §1

gandotinib = compound: Cc1cc(Nc2cc(CN3CCOCC3)c3nc(C)c(Cc4ccc(Cl)cc4F)n3n2)n[nH]1 [gandotinib]
In short: as §1

tozasertib = compound: Cc1cc(Nc2cc(N3CCN(C)CC3)nc(Sc3ccc(NC(=O)C4CC4)cc3)n2)n[nH]1 [tozasertib]
In short: as §1

doramapimod = compound: Cc1ccc(-n2nc(C(C)(C)C)cc2NC(=O)Nc2ccc(OCCN3CCOCC3)c3ccccc23)cc1 [doramapimod]
In short: as §1

bafetinib = compound: Cc1ccc(NC(=O)c2ccc(CN3CC[C@H](N(C)C)C3)c(C(F)(F)F)c2)cc1Nc1nccc(-c2cncnc2)n1 [bafetinib]
In short: as §1

[2] = compound: Cc1cccc(CC(=O)N2CCc3c2ccc(-c2cn(C)c4ncnc(N)c24)c3F)n1
In short: as §1

Chain of UniProt Q06210 (Q06210 whole entry, looked up): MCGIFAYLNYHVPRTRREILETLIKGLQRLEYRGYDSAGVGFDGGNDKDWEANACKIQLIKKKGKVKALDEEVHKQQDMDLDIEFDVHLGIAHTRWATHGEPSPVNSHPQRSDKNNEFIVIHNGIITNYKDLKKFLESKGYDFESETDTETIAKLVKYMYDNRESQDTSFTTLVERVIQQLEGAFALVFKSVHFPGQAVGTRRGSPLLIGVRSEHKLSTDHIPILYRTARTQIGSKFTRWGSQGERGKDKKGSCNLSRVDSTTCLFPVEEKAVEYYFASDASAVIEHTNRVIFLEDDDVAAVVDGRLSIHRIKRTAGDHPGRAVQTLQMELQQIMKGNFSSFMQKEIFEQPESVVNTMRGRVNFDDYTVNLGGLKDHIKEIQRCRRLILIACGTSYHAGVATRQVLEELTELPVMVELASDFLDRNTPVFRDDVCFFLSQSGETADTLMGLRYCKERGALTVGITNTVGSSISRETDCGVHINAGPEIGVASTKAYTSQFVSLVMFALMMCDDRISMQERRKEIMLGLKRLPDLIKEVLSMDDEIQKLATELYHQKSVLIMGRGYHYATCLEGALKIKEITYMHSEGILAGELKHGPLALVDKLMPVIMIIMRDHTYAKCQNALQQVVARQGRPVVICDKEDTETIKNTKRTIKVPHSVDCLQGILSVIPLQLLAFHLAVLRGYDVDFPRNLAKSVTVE
Chain of UniProt O94905 (O94905 whole entry, looked up): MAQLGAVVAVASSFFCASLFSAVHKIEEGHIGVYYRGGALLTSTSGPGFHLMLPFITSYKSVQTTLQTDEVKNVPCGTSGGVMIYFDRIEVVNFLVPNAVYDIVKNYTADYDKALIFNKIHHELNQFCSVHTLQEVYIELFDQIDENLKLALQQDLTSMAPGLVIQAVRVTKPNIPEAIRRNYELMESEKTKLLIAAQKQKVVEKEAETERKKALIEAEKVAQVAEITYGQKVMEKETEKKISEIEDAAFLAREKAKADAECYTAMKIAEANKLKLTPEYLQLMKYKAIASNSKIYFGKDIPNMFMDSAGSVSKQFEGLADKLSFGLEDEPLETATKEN
Chain of UniProt O14772 (O14772 whole entry, looked up): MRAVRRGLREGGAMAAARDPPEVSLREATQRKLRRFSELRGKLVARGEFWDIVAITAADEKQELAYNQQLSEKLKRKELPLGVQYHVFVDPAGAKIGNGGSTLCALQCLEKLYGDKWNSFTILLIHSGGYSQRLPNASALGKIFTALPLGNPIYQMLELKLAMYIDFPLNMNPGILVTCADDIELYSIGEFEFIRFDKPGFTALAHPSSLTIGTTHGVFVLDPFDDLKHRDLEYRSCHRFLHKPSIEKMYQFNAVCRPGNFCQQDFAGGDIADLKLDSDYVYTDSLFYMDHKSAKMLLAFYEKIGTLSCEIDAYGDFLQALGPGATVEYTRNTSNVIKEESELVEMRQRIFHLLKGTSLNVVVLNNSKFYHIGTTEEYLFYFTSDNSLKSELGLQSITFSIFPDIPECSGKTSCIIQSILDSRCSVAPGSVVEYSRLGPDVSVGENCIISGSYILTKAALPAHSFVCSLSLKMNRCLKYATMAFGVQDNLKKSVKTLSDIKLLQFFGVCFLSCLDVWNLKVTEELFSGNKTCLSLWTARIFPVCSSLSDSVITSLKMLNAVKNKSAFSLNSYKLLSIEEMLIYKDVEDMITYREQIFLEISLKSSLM
Chain of UniProt Q9Y285 (Q9Y285 whole entry, looked up): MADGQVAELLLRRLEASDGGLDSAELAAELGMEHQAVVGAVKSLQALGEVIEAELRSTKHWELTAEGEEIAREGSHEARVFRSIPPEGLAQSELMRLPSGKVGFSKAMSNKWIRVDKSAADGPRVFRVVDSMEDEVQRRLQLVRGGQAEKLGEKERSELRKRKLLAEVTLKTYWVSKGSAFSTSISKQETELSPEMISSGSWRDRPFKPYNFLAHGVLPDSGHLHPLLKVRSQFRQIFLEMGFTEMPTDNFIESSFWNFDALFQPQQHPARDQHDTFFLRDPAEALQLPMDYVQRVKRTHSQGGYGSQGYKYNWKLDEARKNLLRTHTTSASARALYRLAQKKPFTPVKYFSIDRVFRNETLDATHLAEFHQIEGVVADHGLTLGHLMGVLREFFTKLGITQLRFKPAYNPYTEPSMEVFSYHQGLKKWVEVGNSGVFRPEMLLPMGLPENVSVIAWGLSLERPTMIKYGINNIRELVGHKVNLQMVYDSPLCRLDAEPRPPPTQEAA
Chain of UniProt Q96G46 (Q96G46 whole entry, looked up): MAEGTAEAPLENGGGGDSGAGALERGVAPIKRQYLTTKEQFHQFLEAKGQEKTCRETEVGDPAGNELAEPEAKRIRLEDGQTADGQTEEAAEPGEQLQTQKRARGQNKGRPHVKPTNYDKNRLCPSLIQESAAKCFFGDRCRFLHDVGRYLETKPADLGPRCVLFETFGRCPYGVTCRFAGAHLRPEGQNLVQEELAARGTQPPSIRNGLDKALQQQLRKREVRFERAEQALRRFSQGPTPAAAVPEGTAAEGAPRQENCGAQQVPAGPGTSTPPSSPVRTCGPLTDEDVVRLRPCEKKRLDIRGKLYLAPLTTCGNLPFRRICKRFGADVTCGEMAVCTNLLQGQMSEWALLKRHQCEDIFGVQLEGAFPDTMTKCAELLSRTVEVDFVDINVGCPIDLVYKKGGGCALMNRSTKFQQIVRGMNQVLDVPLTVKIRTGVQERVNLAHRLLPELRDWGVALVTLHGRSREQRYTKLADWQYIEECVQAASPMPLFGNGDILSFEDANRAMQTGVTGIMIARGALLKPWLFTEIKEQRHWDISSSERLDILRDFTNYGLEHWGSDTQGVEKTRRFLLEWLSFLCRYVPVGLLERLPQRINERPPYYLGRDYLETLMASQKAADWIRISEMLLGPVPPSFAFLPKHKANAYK
Chain of UniProt Q14C86 (Q14C86 whole entry, looked up): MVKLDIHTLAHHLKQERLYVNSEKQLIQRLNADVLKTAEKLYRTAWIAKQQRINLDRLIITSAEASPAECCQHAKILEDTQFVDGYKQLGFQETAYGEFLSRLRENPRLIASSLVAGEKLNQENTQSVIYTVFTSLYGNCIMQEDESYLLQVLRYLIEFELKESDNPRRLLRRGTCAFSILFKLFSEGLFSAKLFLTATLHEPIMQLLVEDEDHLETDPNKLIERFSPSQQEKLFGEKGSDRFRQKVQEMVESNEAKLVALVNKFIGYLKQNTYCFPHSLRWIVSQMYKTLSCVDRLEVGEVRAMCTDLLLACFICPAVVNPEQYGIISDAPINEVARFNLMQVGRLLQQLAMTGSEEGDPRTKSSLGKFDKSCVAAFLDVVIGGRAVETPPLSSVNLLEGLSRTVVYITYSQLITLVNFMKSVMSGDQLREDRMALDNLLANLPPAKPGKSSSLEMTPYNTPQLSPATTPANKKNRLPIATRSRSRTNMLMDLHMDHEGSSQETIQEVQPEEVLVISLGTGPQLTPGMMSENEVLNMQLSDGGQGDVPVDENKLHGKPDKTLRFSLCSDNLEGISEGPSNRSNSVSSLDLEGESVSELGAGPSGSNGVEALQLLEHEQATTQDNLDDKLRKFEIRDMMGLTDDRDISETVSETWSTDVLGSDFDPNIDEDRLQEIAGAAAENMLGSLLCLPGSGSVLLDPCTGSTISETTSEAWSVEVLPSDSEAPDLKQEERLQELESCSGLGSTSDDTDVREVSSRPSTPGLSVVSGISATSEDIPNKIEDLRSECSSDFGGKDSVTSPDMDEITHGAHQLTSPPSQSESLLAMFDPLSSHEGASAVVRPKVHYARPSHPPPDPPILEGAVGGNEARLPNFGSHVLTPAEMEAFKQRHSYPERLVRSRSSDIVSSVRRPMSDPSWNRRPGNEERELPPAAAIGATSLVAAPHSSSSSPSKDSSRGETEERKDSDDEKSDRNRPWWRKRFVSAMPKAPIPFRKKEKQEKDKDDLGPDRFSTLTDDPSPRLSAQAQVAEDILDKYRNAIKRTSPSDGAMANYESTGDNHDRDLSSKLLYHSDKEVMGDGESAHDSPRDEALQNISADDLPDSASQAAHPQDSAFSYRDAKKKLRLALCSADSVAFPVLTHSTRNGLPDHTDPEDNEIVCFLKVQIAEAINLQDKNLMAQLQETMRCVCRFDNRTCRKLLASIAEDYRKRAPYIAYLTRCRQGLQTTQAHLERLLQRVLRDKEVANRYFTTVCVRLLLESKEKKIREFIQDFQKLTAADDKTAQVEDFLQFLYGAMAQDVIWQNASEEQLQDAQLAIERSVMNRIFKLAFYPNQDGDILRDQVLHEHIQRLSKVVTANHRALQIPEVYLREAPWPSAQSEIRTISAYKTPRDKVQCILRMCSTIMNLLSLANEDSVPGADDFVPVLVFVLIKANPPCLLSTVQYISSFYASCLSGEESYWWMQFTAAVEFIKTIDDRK
Chain of UniProt Q13011 (Q13011 whole entry, looked up): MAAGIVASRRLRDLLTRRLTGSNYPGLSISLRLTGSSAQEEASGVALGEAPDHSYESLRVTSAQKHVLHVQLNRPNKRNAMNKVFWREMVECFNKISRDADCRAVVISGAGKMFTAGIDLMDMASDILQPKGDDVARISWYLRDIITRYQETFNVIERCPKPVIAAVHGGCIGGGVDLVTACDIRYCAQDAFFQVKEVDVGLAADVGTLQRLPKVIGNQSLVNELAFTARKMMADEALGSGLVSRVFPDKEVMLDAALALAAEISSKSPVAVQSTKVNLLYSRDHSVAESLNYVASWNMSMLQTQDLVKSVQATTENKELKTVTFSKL
Chain of UniProt Q9NZC3 (Q9NZC3 whole entry, looked up): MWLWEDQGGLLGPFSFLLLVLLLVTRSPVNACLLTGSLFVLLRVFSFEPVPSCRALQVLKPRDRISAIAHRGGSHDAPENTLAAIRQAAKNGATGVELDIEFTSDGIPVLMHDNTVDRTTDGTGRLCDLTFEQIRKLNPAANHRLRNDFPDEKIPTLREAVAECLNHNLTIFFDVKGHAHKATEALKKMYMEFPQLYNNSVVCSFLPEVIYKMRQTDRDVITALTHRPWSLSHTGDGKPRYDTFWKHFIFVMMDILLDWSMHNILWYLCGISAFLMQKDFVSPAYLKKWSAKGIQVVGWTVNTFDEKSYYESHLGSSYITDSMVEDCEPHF

Target | log2 fold change (lapatinib) | log2 fold change (pictilisib) | log2 fold change (crizotinib) | log2 fold change [1] | log2 fold change (duvelisib) | log2 fold change (gandotinib) | log2 fold change (tozasertib) | log2 fold change (doramapimod) | log2 fold change (bafetinib) | log2 fold change [2]
FAU (UniProt E9PR30) | -0.018 | 0.02 | -0.055 | 0.293 (active) | 0.047 | -0.105 | -0.027 | 0.071 | -0.019 | -0.121
EMC7 (UniProt Q9NPA0) | -0.03 | 0.024 | 0.012 | -0.353 (active) | -0.041 | 0.077 | 0.02 | 0.011 | -0.031 | 0.174
FBXO30 (UniProt Q8TB52) | -0.015 | -0.03 | -0.013 | 0.187 | 0.024 | -0.072 | -0.021 | 0.045 | 0.032 | -0.117
GIGYF2 (UniProt Q6Y7W6) | 0.013 | 0.057 | 0.024 | 0.03 | -0.033 | 0.05 | -0.006 | -0.086 | -0.043 | -0.009
DUS3L (UniProt Q96G46) | -0.009 | -0.02 | -0.027 | 0.202 | -0.022 | -0.081 | 0.009 | -0.018 | 0.093 | -0.097
GDPD1 (UniProt Q8N9F7) | 0.03 | -0.042 | -0.157 | 0.001 | 0.049 | 0.164 | -0.029 | 0.027 | 0.022 | 0.007
EBP (UniProt Q15125) | -0.044 | -0.004 | 0.07 | -0.269 (active) | -0.093 | 0.1 | -0.016 | -0.127 | -0.011 | 0
EIF2B5 (UniProt Q13144) | -0.01 | -0.012 | -0.009 | -0.005 | 0.001 | -0.119 | -0.019 | 0.003 | -0.033 | 0.006
ERCC4 (UniProt Q92889) | -0.023 | -0.013 | -0.031 | -0.544 (active) | 0.003 | 0.054 | -0.059 | 0.087 | -0.101 | 0.159
DSN1 (UniProt Q9H410) | 0.009 | -0.027 | -0.016 | -0.051 | 0.004 | 0.008 | 0.015 | -0.037 | -0.026 | 0.021
ERI1 (UniProt Q8IV48) | 0.037 | -0.079 | -0.017 | 0.047 | -0.022 | -0.123 | -0.015 | 0.015 | 0.04 | -0.051
FAM98A (UniProt Q8NCA5) | 0.001 | -0.024 | 0.007 | 0.074 | -0.024 | -0.059 | 0.023 | -0.015 | 0.012 | 0
GAPVD1 isoform 6 (UniProt Q14C86) | 0 | -0.017 | -0.023 | 0.054 | 0.011 | -0.088 | -0.002 | 0.025 | -0.022 | -0.018
GCN1 (UniProt Q92616) | -0.034 | -0.027 | -0.125 | -0.002 | 0.008 | -0.121 | 0.017 | 0.019 | -0.049 | 0.053
EIF2B3 (UniProt Q9NR50) | -0.007 | -0.021 | -0.061 | 0.234 (active) | 0.016 | -0.115 | -0.035 | 0.012 | -0.024 | -0.047
ERLIN2 (UniProt O94905) | -0.015 | -0.091 | -0.004 | 0.304 (active) | 0.003 | -0.077 | 0.02 | 0.043 | -0.015 | -0.114
FARSA (UniProt Q9Y285) | -0.028 | 0.012 | -0.05 | -0.003 | 0.056 | 0.039 | -0.063 | 0 | -0.075 | -0.047
ENO2 (UniProt P09104) | 0.01 | 0.012 | -0.009 | -0.358 (active) | 0.04 | 0.214 | -0.111 | -0.012 | -0.014 | 0.264 (active)
GFPT1 (UniProt Q06210) | -0.001 | -0.026 | -0.033 | 0.009 | -0.002 | -0.066 | -0.013 | -0.001 | -0.031 | 0.007
GALK1 isoform 2 (UniProt P51570) | -0.002 | -0.02 | -0.015 | 0.092 | -0.028 | -0.098 | 0.03 | 0.039 | -0.007 | -0.013
FDX2 (UniProt Q6P4F2) | 0.047 | -0.169 | 0.057 | -0.142 | 0.188 | 0.014 | -0.15 | 0.014 | 0 | 0.112
GALNT2 (UniProt Q10471) | -0.016 | -0.039 | 0.009 | -0.074 | -0.044 | 0.272 (active) | 0.047 | -0.014 | -0.002 | 0.18
EIF2D (UniProt P41214) | -0.002 | -0.014 | -0.067 | 0.024 | 0.022 | -0.084 | 0.029 | 0.032 | -0.063 | -0.01
ENO1, A0A2R8YEM5 | -0.016 | -0.037 | 0.017 | -0.469 (active) | 0 | 0.185 | 0.001 | -0.006 | 0.036 | 0.244 (active)
GEMIN2 (UniProt O14893) | -0.025 | -0.029 | 0.059 | -0.12 | 0.075 | 0 | -0.021 | -0.092 | -0.053 | 0.139
FPGT (UniProt O14772) | 0.005 | 0.019 | -0.077 | 0.319 (active) | 0.006 | -0.085 | 0.012 | 0.054 | -0.043 | -0.012
ERLIN1 (UniProt O75477) | -0.041 | -0.01 | 0.032 | -0.094 | -0.011 | 0.033 | 0.019 | 0.048 | -0.027 | 0.03
GDE1 (UniProt Q9NZC3) | -0.016 | 0.114 | -0.005 | 0.842 (active) | 0.049 | -0.434 (active) | 0.157 | -0.017 | -0.041 | -0.409 (active)
ECH1 (UniProt Q13011) | -0.035 | -0.008 | -0.03 | -0.089 | 0.016 | 0.005 | 0.178 | -0.008 | 0.091 | 0.028
EPN2 (UniProt O95208) | -0.007 | -0.037 | -0.009 | -0.407 (active) | 0.055 | 0.165 | -0.036 | 0.065 | -0.027 | 0.093
